Data reported in the OligoGym collection.

biological target: CYTH1; test: pooled miR-30 sensor sort-seq; sequence = guide strand; details: shRNA
Also: reference of the scale not given here.

Sequence | sensor-assay potency score (higher = more potent)
TCGTTCTCTATTAAGAACTGGA | -0.271
TAGGAAACACTTGAGAACCAGG | -0.778
TTGCACTGACAATATCGCTGGG | 0.116
TAACTTGGTCTTTATTGTCGGG | -0.54
TTGGTCTTTATTGTCGGGGATA | -1.5
TACTTCTGCTATCTCATCCTTC | 0.117

biological target: CYTH4; test: as above; details: shRNA

Sequence | sensor-assay potency score (higher = more potent)
TGATCCTCTGTAACTCTTCCGT | -0.462
TTGAGCAGCCAACCCTCCCGGT | -1.04
TTCATGGACACAAAGCGCTCGA | -0.11
AAGGACAACACGTAGCAGGTGT | 0.877
TTTCGGTGCCACTTGATCCTCT | -0.308
TCCATGTTGAACTTCTTGCGCC | -1.08
TTGTCGGTCAGGATGAACCAGC | -0.768
TAGCAGGTGTCTGTGGACTGGA | -0.452
TTGGATATAGCACCCATCCTGC | -0.488
TTGAGGTTGGCGAACTCGTGGC | -0.377
TGTAACTCTTCCGTCTCCCCGC | -0.31

biological target: CYorf15A; test: as above; details: shRNA

Sequence | sensor-assay potency score (higher = more potent)
TACAACATGGAGTTGCTGCTTT | 0.408
AAGACTTTTTCTTTGTTCCTGT | 0.524
ATTTACAACATGGAGTTGCTGC | -0.262
TTGGAGTTGATTATTAACTAAA | -1.56
TTGCATTGTAAAGCTTGCTGAC | -0.311
TTGTGCATTTACAACATGGAGT | -0.696
TTGCTTTACAAAGTCTAGTAGG | -0.465
TATCTTTTCCATTATTTGCTTT | -0.915
TTCTTTGTTATAAAGTCACGGC | -0.192
TCTGCTTTCTCTCTTAACCCAC | -0.243
TAAAGCTTGCTGACCAGACGGA | 0.11
TTATTTGCTTTACAAAGTCTAG | -0.983

biological target: DAGLA; test: as above; details: shRNA

Sequence | sensor-assay potency score (higher = more potent)
TATATTTATAGAATAAGCTATA | -0.774
TAGAAGTCCGGATCTTGTCAGC | -0.641
TAGCGGAGCATCTCTTGTGAAT | -1.2
TTTTCTAAACTCTAAGAGCCAC | -0.539
TTTTACAGCAATATTAGTTTGG | 0.015
TTAGGAACGGTGCACACTCATG | -1.56
TTGAGGGTCGGATACTGTGGGC | -1.18
ATTCTTGGCAGTGAGGTCGTTG | -0.825
TTAAGTACAAAAAAAGTCTGGG | 0.278
TAGAGGTCTTGGAAGGAGCTGC | 0.223
TTCATCTGAGAGTCTGTCTTGT | 0.509
